PTHR1 agonist – agonists of human PTHR1 parathyroid hormone receptor; HEK293 GP2 PTHR1 cells, GloSensor cAMP luminescence, 1 h; Potency, µM (doses to about 115 µM), without a hit: at the top dose activation, most hits filed as activators; 410,000 tested, 0.075% active; also: potency is read from the fitted curve at half-maximal effect; nearly all actives have a fitted effect of over 55% in size
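HEK-293-derived GP2 cells expressing PTHR1 and a GloSensor cAMP reporter, 3,000/well, plated overnight, given luciferin plus IBMX (each 0.5 mM as added) for 1 h at 37 °C, then compound for 1 h at 37 °C. Luminescence was read after 15 min at room temperature.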
MBNL1-CUG inh – MBNL1-poly(CUG) RNA binding inhibition | Potency, µM (doses to about 57.5 µM), for inactives: at the top dose activity change, negative = inhibition, usual class: inhibitors | Q9NR56 | TR-FRET MBNL1-His/biotin-(CUG)12 binding, 665/545 ratio | 280,000 tested, 0.036% active; active = well fitted inhibition curve with a large enough effect in the signal ratio, with a control signal flat, not every such curve was filed as active; inconclusive = small, poorly fitted or top-dose-only effect, or effect the other way, or a change in a side signal; inactive = no such curve, though single readings can be large or run the other way; the % refers to the signal ratio; also: potency is read from the fitted curve at half-maximal effect; % is scaled to controls: 0 for no effect and ±100 for the full control effect
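MBNL1-His + Biotin-(CUG)12, cpd titration 92 nM–58 uM; Tb anti-His Ab 0.055 ng/ul, SA-XL665 5 nM (final); 60 min RT; ratiometric 665/545 nm, Ex 340 nm; normalized to buffer and full-complex controls.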
CBFb RUNX1 block – blocks binding between human CBF-beta and RUNX1 | AID 1477 | Q01196+Q13951 | 230,000 tested, under 10 active | AlphaScreen CBFb-His/RUNX1-biotin binding, biochemical | Potency, µM (series often up to 59.8 µM), for the others: top-dose activity, negative = inhibition, hits mostly inhibitors; also: % of control where 0% means no effect
Target sequence (Q01196 whole entry, looked up): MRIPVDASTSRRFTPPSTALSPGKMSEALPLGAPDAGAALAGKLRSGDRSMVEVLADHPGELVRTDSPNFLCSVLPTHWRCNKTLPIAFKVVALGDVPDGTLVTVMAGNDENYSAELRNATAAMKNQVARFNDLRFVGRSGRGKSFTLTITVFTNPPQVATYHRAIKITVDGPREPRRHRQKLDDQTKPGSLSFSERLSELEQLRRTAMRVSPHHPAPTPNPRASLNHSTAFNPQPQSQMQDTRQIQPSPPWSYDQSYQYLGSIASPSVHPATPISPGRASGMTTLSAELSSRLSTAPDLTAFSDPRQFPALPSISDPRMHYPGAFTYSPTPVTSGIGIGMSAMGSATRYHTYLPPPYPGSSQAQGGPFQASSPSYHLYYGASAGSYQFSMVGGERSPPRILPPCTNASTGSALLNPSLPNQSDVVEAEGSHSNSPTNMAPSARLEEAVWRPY
Target sequence (Q13951 whole entry, looked up): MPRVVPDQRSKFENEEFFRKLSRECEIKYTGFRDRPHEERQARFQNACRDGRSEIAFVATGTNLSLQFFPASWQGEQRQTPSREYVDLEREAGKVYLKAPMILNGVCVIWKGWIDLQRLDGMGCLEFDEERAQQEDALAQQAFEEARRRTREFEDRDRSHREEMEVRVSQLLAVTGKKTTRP
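Bead-based AlphaScreen assay; binding partners His-tagged CBF-beta and biotinylated RUNX1 at 30 nM each. Compound exposure 15 min after a 20-min protein preincubation; bead step 90 min; all steps at room temperature.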
DRD3 agonist – agonists of human D3 dopamine receptor. D3R DiscoveRx beta-arrestin cells, luminescence, 90 min. max activation, %. 410,000 tested, 0.58% active; in the data active = max activation above about 30%; also: 0% is about no effect
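Cells at 1500/well, incubated overnight, then treated with pinned compounds (dopamine as control) for 90 min at 37 degrees C. DiscoveRx reagent added for 30 - 60 minutes at room temperature; luminescence read.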
Integrin act MD – activators of alpha7 integrin expression for muscular dystrophy; alpha7betagal myoblasts, beta-gal FDG fluorescence, 48 h; Potency, µM (doses to about 38.3 µM), for inactives: at the highest dose activation, most hits filed as activators; 350,000 tested, 0.064% active; AID 624291;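 also: potency is read from the fitted curve at half-maximal effect; 100% = response of the positive control SU9516; nearly all actives have a fitted effect of over 60% in size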
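alpha7betagal+/- myoblasts (passage 13, 250/well) treated 48 h at 37C with compounds at 1:260 dilution of DMSO stock. Lysed, then beta-galactosidase activity read as FDG fluorescence (ex 480/em 540) after 30 min, with pre-read for autofluorescence.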
D3 antag – D3 dopamine receptor (human) antagonism; P35462; D3R cells, DiscoveRx beta-arrestin luminescence, antagonist mode; active compounds read low; max response, negative = inhibition, %; 360,000 tested, 2.5% active; AID 652054; in the data active = max response below about -50%; inconclusive = no clear call, values can overlap the other calls; also: % is scaled to controls: 0 for no effect and ±100 for the full control effect
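Cells expressing the human receptor were seeded at 1500 cells/well, incubated overnight at 37 degrees C in 5% CO2, then exposed to library compounds with dopamine controls for 90 minutes at 37 degrees C before luminescent detection.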
* marks the source's active call; other numbers are inactive results; i = inactive; ? = inconclusive; . = not tested or not shown; [ ] = remark or other dose. Compounds with a hit are over-represented: about 2.8% of the library has one in this group of screens. Unless noted, calls follow the shape of the dose curve; as a rule, active = well fitted curve in the direction sought with a large enough effect; inconclusive = small, poorly fitted or top-dose-only effect, or another doubt; inactive = no such curve, though single readings can be large; an effect the other way counts as inactive or inconclusive.

SMILES | PTHR1 agonist | MBNL1-CUG inh | CBFb RUNX1 block | DRD3 agonist | Integrin act MD | D3 antag
O=C(c1cc(-c2ccc3c(c2)OCO3)on1)N1CCN(c2ccccc2)CC1 | -95% | -11% | -9% | 53* | 6% | 56
CNC(=O)c1ccc(NC(=O)c2ccccc2OCc2c(C)noc2C)cc1 | 0% | . | . | 2 | 0% | -6
CON=C1C[C@]2(C[C@@H]3C[C@@H](C/C=C(\C)C[C@@H](C)/C=C/C=C4\CO[C@@H]5[C@H](O)C(C)=C[C@@H](C(=O)O3)[C@]45O)O2)O[C@H](/C(C)=C/C(C)C)[C@H]1C | . | . | . | 12 | . | .
CNC(=S)Nc1ccc(N2CCN(c3ccc(C(F)(F)F)cn3)CC2)nc1 | i | 4% | 0% | -23 | 41% | -52*
CCCCNC(=O)c1onc(CSc2ccc(Cl)cc2)c1C(=O)NCCCC | -4% | . | . | -13 | 15% | -6
O=C(c1cn(-c2ccccc2)nc1-c1cccs1)N1CCOCC1 | -2% | -3% | 2% | -9 | 11% | -25
COc1ccccc1N(CC(=O)Nc1ccccc1F)S(C)(=O)=O | i | . | . | 1 | . | .
CC12CCC(C(=O)N(CCCCN3CCN(c4ccccn4)CC3)C1=O)C2(C)C (stereo not drawn) | -11% | 8% | . | 86* | -11% | -11
Cn1c(=O)n(C)c2cc(NS(=O)(=O)c3ccc(Br)cc3)c(NCc3ccccc3)cc21 | -15% | . | . | -10 | . | .
Cc1c(/C=N/Nc2ccc(F)cc2)c(O)n(C)c(=O)c1C#N | -11% | ? | -3% | -3 | 7.1µM* | -5
CCc1cccc(C)c1NC(=O)C1CCN(S(=O)(=O)Cc2ccccc2)CC1 | -19% | . | . | -1 | . | .
FC(F)(F)c1cccc(N2CCN(c3nc4ccccc4n4cnnc34)CC2)c1 | -27% | . | . | 4 | . | .
COc1cc2c(-c3ccccc3O)nc3c(c(C)nn3-c3ccccc3)c2cc1OC | i | . | 9% | 8 | -12% | 51
CNCCCC1c2ccccc2C=Cc2ccccc21 | -1% | 20% | 10% | -87 | . | -99*
COc1ccccc1-c1cc(C(F)(F)F)nc(S(=O)(=O)CCCC(=O)Nc2cc(C)on2)n1 | -6% | 13% | 2% | -1 | -66% | -82*
COc1ccc(CC(=O)NNC2=Nc3cccc4cccc2c34)cc1 | i | -5% | 2% | -22 | -12% | -79*
Cc1ccccc1CN1CC2=C(CCN(Cc3ccccc3)C2=O)N2CCN=C12 | i | . | . | -12 | . | -81*
CCNc1nc(OC)nc(N2CCC(Cc3ccccc3)CC2)n1 | -34% | ? | 2% | 10 | -15% | 38
CC(=O)NC(CC(=O)NC(C)c1ccc(Cl)cc1Cl)c1ccccc1 (stereo not drawn) | i | -1% | 5% | -19 | 1% | -51*
Cc1ccccc1C(NC(=O)C1CCN(Cc2ccc(Oc3ccccc3)cc2)CC1)c1ccsc1 (stereo not drawn) | 5% | . | . | -14 | . | -56*
CC(C)[C@@H]1Cc2[nH]c(=S)[nH]c(=O)c2[C@H](C)O1 | -21% | . | . | 7 | . | -10
CCOc1ccccc1OCCCOc1ccc(C)cc1Br | -11% | 1% | ? | -1 | 19% | 46
O=C(O)C(Cc1cccs1)c1cccs1 (stereo not drawn) | -23% | . | . | -11 | 3% | 6
CC(C)C[C@H]1CN(CCCC[C@H]2CNC(=O)C(=O)N2CCc2ccccc2)C(=O)C(=O)N1Cc1ccccc1 | 5% | . | . | -3 | . | -18
Cc1ccc(S(=O)(=O)N2CCNC(=O)CC2)cc1 | i | -9% | -5% | 3 | -9% | -6
SMILES | PTHR1 agonist | MBNL1-CUG inh | CBFb RUNX1 block | DRD3 agonist | Integrin act MD | D3 antag
CC(C)C[C@@H](CN)NC(=O)c1nc[nH]c1C(=O)N[C@@H](Cc1ccccc1)C(=O)CNC[C@H](C)NC(=O)c1nc[nH]c1C(=O)N[C@@H](CC(C)C)C(=O)O | -15% | . | . | 7 | 13% | 7
COc1ccc(CC(=O)NCC(c2ccc(OC)cc2)N(C)C)cc1 (stereo not drawn) | -23% | . | 3% | -7 | -8% | 2
Cc1cc(C)c(OCCCCNCc2ccccc2)c(Cl)c1 | i | -1% | -1% | -59 | -68% | -76*
COc1ccc(Cl)cc1NC(=O)NCC1CCN(Cc2cc(C)ccc2C)CC1 | -25% | -11% | . | -1 | -72% | -85*
CC(C)(C)OC(=O)C[C@@H]1C/C=C\C[C@@H](CC(=O)N(CCO)Cc2ccccc2)C(=O)NCCOC1=O | 1% | . | . | -27 | 5% | -123*
c1ccc(-c2nnc(CN3CCN(c4ccccc4)CC3)o2)cc1 | -21% | -4% | 6% | 55* | -18% | -17
Cc1ccc(NC(=O)COc2cccc(Oc3ccccc3)c2)cc1S(=O)(=O)N1CCOCC1 | -32% | . | . | 11 | -32% | 1
O=C(CCN1C(=O)c2ccccc2C1=O)NCCC1=CCCCC1 | -28%[57.5 µM] | -7% | 5% | -21 | 11%[7.66 µM] | 19
CCOC(=O)C1CCN(Cc2ccc(F)c(F)c2)CC1 | -13%[57.5 µM] | -1% | 0% | -30 | -3% | ?
COCCN(C(=O)COC(=O)c1ccccc1NCc1ccco1)c1c(N)n(Cc2ccccc2)c(=O)[nH]c1=O | -7% | . | . | 15 | 0% | 11
CSc1ccc(CN2CCC(C)(Oc3ccccc3F)C2)cc1 (stereo not drawn) | i | . | . | -11 | . | -57*
CCOc1cccc(NC(=O)C2CC(=O)N(C)C2)c1 (stereo not drawn) | -34%[57.5 µM] | 5% | 2% | 14 | 5% | -77*
CC1(C(=O)NCc2ccccc2)CCC(=O)N1C1CCN(Cc2ccccc2)CC1 (stereo not drawn) | i | . | . | 0 | . | -24
O=[N+]([O-])c1ccc(C(O)CN2CCOCC2)cc1 (stereo not drawn) | i | 26% | . | 5 | -1% | 8
O=C(CSc1ccc2nnc(-c3ccncc3)n2n1)Nc1ccc2c(c1)OCO2 | -43% | -20% | -5% | -2 | 7% | 20
O=C(O)c1ccc(-c2ccc3cc(C45CC6CC(CC(C6)C4)C5)c(O)cc3c2)cc1 | . | . | -21% | . | . | .
Cc1ccc(S(=O)(=O)N2CCN(C(=O)COC(=O)c3cnc(C)cn3)CC2)c(C)c1 | -14% | . | . | 2 | 5% | 12
CC1COCC(C)N1C(=O)c1cccnc1 (stereo not drawn) | i | . | . | 1 | -7% | -125*
COc1cccc2sc3cc(C#CC4(O)CCCCC4)ccc3c(=O)c12 | -95% | . | . | 63* | -3% | 203
COC(=O)C1CCN(CCCOc2ccc(CN3CCN(c4ccc([N+](=O)[O-])cc4)CC3)cc2)CC1 | -2% | ? | -2% | 32* | -33% | ?
Fc1ccc(CN2CCCN(C(=S)Nc3ccc(F)cc3)CC2)cc1 | i | -30% | 2% | -14 | -13% | -59*
COC(=O)c1cc(S(=O)(=O)NCC2CCN(Cc3cccc(F)c3)CC2)cn1C | ? | -16% | . | -13 | 16% | ?

Screens from PubChem.
